Each structure is given as a SMILES string. Results filed as inconclusive are left out. Activity calls are given as the source filed them. Calls follow the shape of the dose curve; as a rule, active = well fitted inhibition curve with a large enough effect; inconclusive = small, poorly fitted or top-dose-only effect; inactive = flat fitted curve, though single readings scatter.

Common to all, as to assay: qHTS profiling for inhibitors of Plasmodium falciparum proliferation (AID 504749); also: nearly all actives have a fitted effect of over 60% in size
Holding throughout (settings): P. falciparum in erythrocytes, SYBR Green DNA, 72 h; series mostly up to 28.7 µM
A general note: qHTS replaces the single test concentration by a dilution series.

The test system of one experiment is CP335. An outline of the steps:
(§1)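 Fluorescence of SYBR Green-bound parasite DNA, read at 485/535 nm, served as the growth measure. Infected erythrocytes were cultured with compound 72 h; artemisinin (0.29 uM) and DMSO wells defined the normalization range.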

For the next experiment, the system named is DFO2036. An outline of the steps:
as §1

For the next experiment, the system named is DIV14. An outline of the steps: as §1
Another experiment has as its system DIV17. In a few lines:
as §1

The next experiment has as its system DIV30. In a few lines: as §1
The test system of a further experiment is Dd2. An outline of the steps:
as §1

A further experiment concerns ECU. An outline of the steps: as §1
The test system of a further experiment is FAB9. An outline of the steps:
as §1

Another experiment relates to GB4. In a few lines:
as §1

For another experiment, the system named is HB3. In a few lines:
as §1
Potency is read from the fitted curve at half-maximal effect.

Regarding `CCc1ccc(S(=O)(=O)O)cc1`, the Potency entry in the experiment on CP335, with DFO2036, with DIV14, in the experiment on DIV17, in the experiment on DIV30 and in the experiment with Dd2 was “inactive” each time. In addition, the Potency entry in the experiment on ECU, in the experiment with FAB9, with GB4 and with HB3 was “inactive” throughout.

`CCCCC[C@H](O)/C=C/[C@@H]1[C@H]2C/C(=C/CCCC(=O)O)O[C@H]2C[C@H]1O`: the Potency entry in the experiment with CP335, with DFO2036, in the experiment with DIV14, in the experiment on DIV17, with DIV30 and in the experiment on Dd2 was “inactive” throughout. The Potency result in the experiment with ECU, in the experiment on FAB9, in the experiment with GB4 and with HB3 was “inactive” in each case.

As for `O=C1CCC(=O)N1CO`, the Potency result with CP335, with DFO2036, in the experiment with DIV14, in the experiment on DIV17, in the experiment with DIV30 and with Dd2 was “inactive” throughout. Moreover, the Potency result in the experiment with ECU, in the experiment with FAB9, with GB4 and in the experiment on HB3 was “inactive” throughout.

As to `O=C(NNCNNC(=O)c1ccncc1)c1ccncc1`, the Potency entry in the experiment with CP335, with DFO2036, with DIV14, in the experiment with DIV17, in the experiment with DIV30 and with Dd2 was “inactive” throughout. The Potency result with ECU, in the experiment with FAB9, in the experiment with GB4 and in the experiment on HB3 was “inactive” in each case.

Regarding `F[Si-2](F)(F)(F)(F)F`, the Potency result with CP335, in the experiment on DFO2036, in the experiment on DIV14, in the experiment with DIV17, with DIV30 and in the experiment with Dd2 was “inactive” throughout. The Potency entry with ECU, in the experiment with FAB9, with GB4 and with HB3 was “inactive” throughout.

In the case of `NCC[C@H](O)C(=O)N[C@@H]1C[C@H](N)[C@@H](O[C@H]2O[C@H](CN)CC[C@H]2N)[C@H](O)[C@H]1O[C@H]1O[C@H](CO)[C@@H](O)[C@H](N)[C@H]1O`, the Potency entry in the experiment with CP335, in the experiment with DFO2036, in the experiment with DIV14, with DIV17, in the experiment with DIV30 and in the experiment with Dd2 was “inactive” each time. In addition, the Potency result in the experiment on ECU, in the experiment with FAB9, in the experiment on GB4 and in the experiment on HB3 was “inactive” in each case.

On to `Nc1nc(=O)n([C@@H]2CS[C@H](CO)O2)cc1F`, for which the Potency entry in the experiment with CP335, in the experiment on DFO2036, with DIV14, in the experiment with DIV17, in the experiment on DIV30 and with Dd2 was “inactive” in each case. For the same molecule, the Potency entry in the experiment on ECU, with FAB9, with GB4 and in the experiment with HB3 was “inactive” throughout.

With `CC(C)c1nc(N(C)S(C)(=O)=O)nc(-c2ccc(F)cc2)c1/C=C/C(O)CC(O)CC(=O)O` (stereo not given), the Potency entry with CP335, in the experiment on DFO2036, in the experiment on DIV14, with DIV17, in the experiment with DIV30 and in the experiment on Dd2 was “inactive” each time. The Potency entry with ECU, in the experiment on FAB9, in the experiment with GB4 and with HB3 was “inactive” in each case.

`CCCCCCOC(=O)c1cccnc1`: the Potency result with CP335, in the experiment with DFO2036, in the experiment with DIV14, in the experiment with DIV17, in the experiment with DIV30 and in the experiment on Dd2 was “inactive” throughout. Also, the Potency result in the experiment on ECU, with FAB9, in the experiment on GB4 and in the experiment on HB3 was “inactive” throughout.

As for `O=C(O)Cc1cc(I)c(Oc2ccc(O)c(I)c2)c(I)c1`, the Potency entry in the experiment with CP335, in the experiment on DFO2036, in the experiment with DIV14, in the experiment on DIV17, in the experiment with DIV30 and in the experiment on Dd2 was “inactive” throughout. In addition, the Potency result in the experiment with ECU, in the experiment with FAB9, in the experiment with GB4 and in the experiment on HB3 was “inactive” throughout.

As for `C[Se]CC[C@H](N)C(=O)O`, the Potency entry in the experiment with CP335, in the experiment with DFO2036, with DIV14, in the experiment with DIV17, in the experiment with DIV30 and with Dd2 was “inactive” throughout. The Potency entry in the experiment on ECU, in the experiment with FAB9, in the experiment with GB4 and in the experiment with HB3 was “inactive” throughout.

As for `CCOc1ccc(S(=O)(=O)O)c2cccnc12`, the Potency entry with CP335, in the experiment on DFO2036, in the experiment on DIV14, in the experiment with DIV17, with DIV30 and in the experiment with Dd2 was “inactive” in each case. For the same molecule, the Potency entry in the experiment with ECU, with FAB9, in the experiment with GB4 and with HB3 was “inactive” throughout.

Take `C[C@H](N)C(=O)N[C@@H](C)P(=O)(O)O`: the Potency result with CP335, in the experiment on DFO2036, with DIV14, in the experiment with DIV17, in the experiment with DIV30 and in the experiment on Dd2 was “inactive” throughout. Further, the Potency result in the experiment with ECU, in the experiment with FAB9, with GB4 and in the experiment with HB3 was “inactive” each time.

On to `CN(Cc1ccccc1)Cc1ccccc1`, for which the Potency entry in the experiment on CP335, in the experiment on DFO2036, in the experiment on DIV14, with DIV17, in the experiment on DIV30 and in the experiment on Dd2 was “inactive” in each case. Moreover, the Potency result in the experiment on ECU, in the experiment on FAB9, in the experiment with GB4 and with HB3 was “inactive” in each case.

Turning to `O=S(=O)(O)CCCS(=O)(=O)O`, the Potency result in the experiment on CP335, with DFO2036, in the experiment with DIV14, with DIV17, in the experiment with DIV30 and in the experiment with Dd2 was “inactive” throughout. The Potency result with ECU, in the experiment with FAB9, in the experiment with GB4 and in the experiment with HB3 was “inactive” throughout.

In the case of `OCl`, the Potency entry in the experiment with CP335, with DFO2036, with DIV14, in the experiment with DIV17, with DIV30 and in the experiment on Dd2 was “inactive” in each case. Further, the Potency result in the experiment on ECU, in the experiment with FAB9, in the experiment on GB4 and in the experiment on HB3 was “inactive” each time.

`O=C1c2ccccc2C(=O)C1c1ccc(Cl)cc1`: the Potency result with CP335, with DFO2036, in the experiment with DIV14, with DIV17, in the experiment with DIV30 and with Dd2 was “inactive” in each case. The Potency entry with FAB9, in the experiment on GB4 and in the experiment on HB3 was “inactive” in each case.

With `NC(N)=O`, the Potency entry in the experiment on CP335, in the experiment with DFO2036, in the experiment with DIV17, with DIV30, in the experiment with Dd2 and in the experiment with ECU was “inactive” throughout. Moreover, the Potency entry in the experiment with FAB9, in the experiment with GB4 and in the experiment on HB3 was “inactive” in each case.

As for `C=CC(=O)O`, the Potency entry in the experiment on CP335, with DFO2036, with DIV17, in the experiment with DIV30, with Dd2 and with ECU was “inactive” each time. Besides, the Potency entry with FAB9, with GB4 and in the experiment with HB3 was “inactive” in each case.

Turning to `CCC(=O)c1ccc2c(c1)N(CCCN1CCN(CCO)CC1)c1ccccc1S2`, the Potency with CP335 was 6.01 µM (active); in the experiment on DFO2036 it was 8.91 µM (active); in the experiment with DIV14, 9.53 µM (active); in the experiment with DIV17, 13.5 µM (active); in the experiment on DIV30 it was 13.5 µM (active); in the experiment with Dd2, 5.62 µM (active). In addition, the Potency in the experiment on ECU was 8.91 µM (active); with GB4, 9.53 µM (active); in the experiment on HB3, 7.94 µM (active).

As to `CC/C=C\C/C=C\C/C=C\C/C=C\C/C=C\C/C=C\CCC(=O)O`, the Potency result in the experiment with CP335, with DFO2036, with DIV14, in the experiment on DIV17, in the experiment with DIV30 and in the experiment on Dd2 was “inactive” in each case. For the same molecule, the Potency result in the experiment on FAB9, with GB4 and in the experiment with HB3 was “inactive” each time.
